Source: article PMC10726135, “HNF4α isoforms regulate the circadian balance between carbohydrate and lipid metabolism in the liver”
In all, about 18,000 sequences were measured (“log2 normalized intensity”: median about 0.36, highest 2% from about 7.3 on). The entries come from a sample that favours the highest values as a whole.

These sequences were tested against T1, HNF4alpha8 (COS-7 nuclear extract) (Homo sapiens, UniProt P41235-5 1-452) (assay: protein-binding microarray; COS-7 nuclear extract on double-stranded Agilent 4x180k PBM; binding buffer, salt, pH and temperature not given in the material; high values mean tight binding). Settings: chain copies: 2; label: 3' end of strand 1 on the slide; dsDNA, one strand shown.
T1 sequence: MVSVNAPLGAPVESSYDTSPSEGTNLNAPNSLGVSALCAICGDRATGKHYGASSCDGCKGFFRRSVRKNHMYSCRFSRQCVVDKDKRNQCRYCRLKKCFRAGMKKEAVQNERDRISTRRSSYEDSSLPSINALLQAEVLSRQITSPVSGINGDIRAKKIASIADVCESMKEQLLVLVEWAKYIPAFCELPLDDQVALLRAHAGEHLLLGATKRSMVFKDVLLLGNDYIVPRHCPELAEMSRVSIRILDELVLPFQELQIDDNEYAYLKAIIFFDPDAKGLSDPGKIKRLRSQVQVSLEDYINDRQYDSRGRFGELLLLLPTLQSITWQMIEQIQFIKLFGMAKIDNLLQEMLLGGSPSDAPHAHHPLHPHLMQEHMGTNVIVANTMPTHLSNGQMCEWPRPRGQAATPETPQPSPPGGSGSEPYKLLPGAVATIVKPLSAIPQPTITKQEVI
How it was run: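 Binding signal is the background-corrected, normalized gProcessedSignal calculated by Agilent software. It was measured by applying nuclear extracts of COS-7 cells transiently transfected with a human HNF4α isoform expression vector to a custom Agilent SurePrint G3 4x180k array of ~44,000 double-stranded ~60-nt test sequences in quadruplicate, then imaging bound HNF4α on an Agilent G2565CA scanner at 2-µm resolution.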
“ATGGAGCTGGAGGGCAAAGGTCAGAGGCTGGCCTAGGGAGATTAGAGTATCGGTCGA” was tested, and the binding signal was 6.88 log2 normalized intensity. In the case of “AATCATGGGCCCACAGATGATCAAAGGTCAGCCTAGGGAGATTAGAGTATCGGTCGA”, the binding signal is reported as 7.91 log2 normalized intensity. With “TTACTGGACTTGATCCATTCTACCCCTGTGGCCTAGGGAGATTAGAGTATCGGTCGA” the binding signal was 2.82 log2 normalized intensity. “TAGATAAGAGCTGAGGAAGTGCTGACCTTTGCCTAGGGAGATTAGAGTATCGGTCGA” was tested, and the binding signal was 6.57 log2 normalized intensity. For “CCTCCTCTCTGGGTCAAAGGTCATCGCACCGCCTAGGGAGATTAGAGTATCGGTCGA”, the binding signal was 8.5 log2 normalized intensity. With “GGATCCTTGGAGGACCTTGGGTTCATTTTAGCCTAGGGAGATTAGAGTATCGGTCGA” the binding signal was 2.86 log2 normalized intensity. “AAGGCTGTCACACTGGCCTTTGCCCTCGCTGCCTAGGGAGATTAGAGTATCGGTCGA” gave a binding signal of 5.82 log2 normalized intensity. Work on “TATGCTTTTATTTAACTTCTGGGGGCAAGGGCCTAGGGAGATTAGAGTATCGGTCGA” yielded a binding signal of 2 log2 normalized intensity. Sequence “GGGTAACTGACCTTGTTGCCCACCCCCCAAGCCTAGGGAGATTAGAGTATCGGTCGA” has a binding signal of 5.8 log2 normalized intensity. For “GAATGTTGAACCTTTCTTTGTCTTTGCAATGCCTAGGGAGATTAGAGTATCGGTCGA”, the binding signal was 1.98 log2 normalized intensity. “CTCCTTGGAAGTCGCCGTGAGGTTATTTGCGCCTAGGGAGATTAGAGTATCGGTCGA” showed a binding signal of 0.914 log2 normalized intensity. “TTTTGCTCTGATCCTAGTCTTTGCCCCACTGCCTAGGGAGATTAGAGTATCGGTCGA” showed a binding signal of 3.94 log2 normalized intensity. For “CTTATCTACTTTAAGATTTGACCCTTGGCCGCCTAGGGAGATTAGAGTATCGGTCGA”, the binding signal was 7.78 log2 normalized intensity. For “CAAGAGTGACCTTTGCTCCAGTTCCCAATAGCCTAGGGAGATTAGAGTATCGGTCGA”, the binding signal was 6.59 log2 normalized intensity. For “TTGCCCCTTTGACCCTCGGGCCTCCCTAGAGCCTAGGGAGATTAGAGTATCGGTCGA”, the binding signal was 4.81 log2 normalized intensity. With “TTTGGACCTGGCCTGCGGGGTCAGGCCGTGGCCTAGGGAGATTAGAGTATCGGTCGA” the binding signal was 2.71 log2 normalized intensity. Sequence “GGACTTGATCCAGGGCAAAGGTCATAATTTGCCTAGGGAGATTAGAGTATCGGTCGA” has a binding signal of 7.95 log2 normalized intensity. Work on “GTCAGATGACAGAATTGGTCCTGGAACTCAGCCTAGGGAGATTAGAGTATCGGTCGA” yielded a binding signal of 0.192 log2 normalized intensity. In the case of “AGTTGGAAAATATTTCTCTGAACTTTGACCGCCTAGGGAGATTAGAGTATCGGTCGA”, the binding signal is reported as 8.68 log2 normalized intensity. Work on “GCATGGCTCAGTCCAAGTCCAAAGGTCTGAGCCTAGGGAGATTAGAGTATCGGTCGA” yielded a binding signal of 6.28 log2 normalized intensity. “GCAATGTGGACTTTGTCCTGTGGGCTGTAAGCCTAGGGAGATTAGAGTATCGGTCGA” gave a binding signal of 8.03 log2 normalized intensity. “AGATCTGGATATGCCTGGGGTTCCAGTTACGCCTAGGGAGATTAGAGTATCGGTCGA” gave a binding signal of 0.546 log2 normalized intensity. With “TCCTTTTCTTTCACATACAAAATTTACTTTGCCTAGGGAGATTAGAGTATCGGTCGA” the binding signal was 1.75 log2 normalized intensity. For “AAAGTCCAACACAGAAGCCTTTTGTTCTTTGCCTAGGGAGATTAGAGTATCGGTCGA”, the binding signal was 2.15 log2 normalized intensity. Sequence “ATGACCTTTACCCCCATTTGGTAATGGGCCGCCTAGGGAGATTAGAGTATCGGTCGA” has a binding signal of 5.46 log2 normalized intensity. “ATGACCCAAACTTCACAAAAATGAGTGCAAGCCTAGGGAGATTAGAGTATCGGTCGA” showed a binding signal of -0.806 log2 normalized intensity. With “CTGTGCTTTGTTTACTTAACCTTTGATCATGCCTAGGGAGATTAGAGTATCGGTCGA” the binding signal was 7.84 log2 normalized intensity. Sequence “GCCATGGACTGCTGACCTTTGAACCCTGAGGCCTAGGGAGATTAGAGTATCGGTCGA” has a binding signal of 10.3 log2 normalized intensity. For “TCTTTGCACTTGATGTTCCCCCTCCCTGGAGCCTAGGGAGATTAGAGTATCGGTCGA”, the binding signal was 4.84 log2 normalized intensity. “TATTAGGCAAAAGAGATAGCGAGAAGGCAGGCCTAGGGAGATTAGAGTATCGGTCGA” gave a binding signal of -0.999 log2 normalized intensity. With “AGTCCTGACCTTGGACTCTGCCCTTGGCCTGCCTAGGGAGATTAGAGTATCGGTCGA” the binding signal was 6.67 log2 normalized intensity. With “CACTCTGGTGCCCTCTGAGTGTTTGACCTTGCCTAGGGAGATTAGAGTATCGGTCGA” the binding signal was 5.61 log2 normalized intensity. “AGAGCAGGAATTCTGATCTTTGACCTCTCCGCCTAGGGAGATTAGAGTATCGGTCGA” gave a binding signal of 8.08 log2 normalized intensity. In the case of “CCTTGGATCTCCTGCACCTGAACTTTGCTCGCCTAGGGAGATTAGAGTATCGGTCGA”, the binding signal is reported as 6.94 log2 normalized intensity. “ATGGGACCTTTGCCCTTCTTGTTAACCTCCGCCTAGGGAGATTAGAGTATCGGTCGA” was tested, and the binding signal was 4.54 log2 normalized intensity. Sequence “CAAGTTGCAGGGATGGACTTTAATCTCCAAGCCTAGGGAGATTAGAGTATCGGTCGA” has a binding signal of 5.83 log2 normalized intensity. For “AGCAGATGGCCAGCCTTTGGACTTTGAACTGCCTAGGGAGATTAGAGTATCGGTCGA”, the binding signal was 11.2 log2 normalized intensity. Sequence “TGCCTCTTTTCTGCTTTTGGAATTTGACCTGCCTAGGGAGATTAGAGTATCGGTCGA” has a binding signal of 8.78 log2 normalized intensity. Sequence “GAATTCTTGACTTTGGACTTTCAAAAGTTAGCCTAGGGAGATTAGAGTATCGGTCGA” has a binding signal of 5.14 log2 normalized intensity. Sequence “CCTGGTGACCTTTGTTTGGTCAAATACCTAGCCTAGGGAGATTAGAGTATCGGTCGA” has a binding signal of 3.66 log2 normalized intensity. “ATATCTGCCTCAGTAGTAGTGAAAAATGAAGCCTAGGGAGATTAGAGTATCGGTCGA” was tested, and the binding signal was 0.637 log2 normalized intensity. Sequence “GGTTAAAATTTATCTATTGGGTACAATGTTGCCTAGGGAGATTAGAGTATCGGTCGA” has a binding signal of 2.37 log2 normalized intensity. “GGTTGTAAAATGAGGTCAGCATGGTGGGAGGCCTAGGGAGATTAGAGTATCGGTCGA” was tested, and the binding signal was 1.04 log2 normalized intensity. Sequence “ATTCCAGTGTTTCAAAGGAGTGTCTTTCTCGCCTAGGGAGATTAGAGTATCGGTCGA” has a binding signal of 1.51 log2 normalized intensity. For “CTATCTCAGATAGCTTTAGCCGGACTTTGTGCCTAGGGAGATTAGAGTATCGGTCGA”, the binding signal was 5.85 log2 normalized intensity. “TTCAGCCGCTTTGAGGTCAATGGTAGAAAAGCCTAGGGAGATTAGAGTATCGGTCGA” was tested, and the binding signal was 1.85 log2 normalized intensity. Sequence “CTGGAGTCCAAAGGTCAGCAAGCCTGGAGTGCCTAGGGAGATTAGAGTATCGGTCGA” has a binding signal of 7.44 log2 normalized intensity. With “AGCCTCTCACAGTAGCCCAGGTCCTTTGGTGCCTAGGGAGATTAGAGTATCGGTCGA” the binding signal was 0.598 log2 normalized intensity. For “TTATATCAGAGGAATGTCTGACCAACCTGTGCCTAGGGAGATTAGAGTATCGGTCGA”, the binding signal was 0.807 log2 normalized intensity. “AGGCAGTCTGTTGACCTTTGGCCAAGGGCAGCCTAGGGAGATTAGAGTATCGGTCGA” gave a binding signal of 8.19 log2 normalized intensity. Work on “GGACTTGGTAAAGTCAATAATCTAGAAACCGCCTAGGGAGATTAGAGTATCGGTCGA” yielded a binding signal of 0.338 log2 normalized intensity. For “GATAAAGCAGGTTGTACCTTGACCCAAGAAGCCTAGGGAGATTAGAGTATCGGTCGA”, the binding signal was 5.6 log2 normalized intensity. “TGTTAGCAGAAACCATCTGGCTTGGCCCCCGCCTAGGGAGATTAGAGTATCGGTCGA” showed a binding signal of 4.14 log2 normalized intensity. For “GAGAGTTTTCCTTGGCTGTGCTGCCCTTTGGCCTAGGGAGATTAGAGTATCGGTCGA”, the binding signal was 4.01 log2 normalized intensity. “GGATCGGAACCCCACCCCCACGCCCCCCAGGCCTAGGGAGATTAGAGTATCGGTCGA” gave a binding signal of 7.03 log2 normalized intensity. With “ATAGCGCCCACACTGCCCATCCCCACTGAAGCCTAGGGAGATTAGAGTATCGGTCGA” the binding signal was 3.12 log2 normalized intensity.
